Reference: ChEMBL document CHEMBL3988442, “University of Dundee, Small-Polar-MMV Screening Library” (2021)

Tests used:
[1] = molecular target: T1, Aspartate--tRNA(Asp/Asn) ligase (Mycobacterium tuberculosis (strain ATCC 25618 / H37Rv)) (UniProt P9WFW3); assay: Assay for Asp RNA synthetase-1 from Mycobacterium tuberculosis; format: functional; design: scale not given: direction of the effect not stated beside the values; conditions: 30 µM; also: in the data most compounds retested in dose-response had high values
T1 sequence (whole entry): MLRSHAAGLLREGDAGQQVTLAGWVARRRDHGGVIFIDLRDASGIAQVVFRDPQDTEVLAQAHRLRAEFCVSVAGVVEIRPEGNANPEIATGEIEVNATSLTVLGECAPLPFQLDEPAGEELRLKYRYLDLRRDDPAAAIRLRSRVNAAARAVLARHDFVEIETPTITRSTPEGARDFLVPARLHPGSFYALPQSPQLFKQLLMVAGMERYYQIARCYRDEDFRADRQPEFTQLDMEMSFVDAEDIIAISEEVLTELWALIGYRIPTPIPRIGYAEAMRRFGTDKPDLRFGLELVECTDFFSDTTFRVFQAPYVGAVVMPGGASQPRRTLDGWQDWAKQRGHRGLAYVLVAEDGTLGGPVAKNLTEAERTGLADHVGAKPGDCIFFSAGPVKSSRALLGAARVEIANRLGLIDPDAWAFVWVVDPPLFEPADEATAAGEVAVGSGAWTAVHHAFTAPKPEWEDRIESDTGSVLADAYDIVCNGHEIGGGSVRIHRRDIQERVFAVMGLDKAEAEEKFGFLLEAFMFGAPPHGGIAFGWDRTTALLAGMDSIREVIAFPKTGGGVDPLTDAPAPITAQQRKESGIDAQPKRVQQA

[2] = molecular target: Shiga toxin 2 (Escherichia coli O157:H7) (UniProt P09385+P09386); assay: E. coli 0.157:H7 Shiga Toxin SOP - stx2 screening assay; format: functional; design: scale not given: direction of the effect not stated beside the values; conditions: 30 µM

Structure (SMILES)	Percent Effect [1]	Percent Effect [2]
Cc1nc(C)n(CC2CCCN2CCCOc2ccc(F)cc2)n1 (stereo unspecified)	-8.6%	0.578%
CCCn1c(C)c(CC(=O)N(C)CCOC)c2c1CC(C)(C)CC2=O	1.4%	-6.17%
COC(=O)C(c1cc(F)ccc1F)N(C)C(=O)c1ccnc(C)n1 (stereo unspecified)	-0.393%	-2.56%
c1ccc(-c2nc(CN3CCOC(Cn4cccn4)C3)no2)cc1 (stereo unspecified)	-1.51%	4.08%
Cc1ccc(N2CCN(C(=O)COc3nccc(C)n3)CC2)nn1	-6.35%	-50.4%
Cc1nc(CC(=O)N2CCCN(c3ccc(C#N)cc3)CC2)cs1	-8.71%	-26.6%
Cc1noc(C)c1CN1CCN(CC2CC2)c2ncccc2C1	2.1%	0.649%
O=C(c1cnccn1)N1CCN2C[C@H](OCc3ccccn3)C[C@H]2C1	4.4%	-7.9%
C1CC(c2noc(C3CC3)n2)CN(Cc2noc(C3CC3)n2)C1 (stereo unspecified)	-1.05%	6.22%
Cc1ccoc1C(=O)NC1CCN(Cc2cccc3c2OCCO3)CC1	-2.4%	-34.8%
CCc1nc(CN2CCCC(NCc3nc4cccnc4[nH]3)C2)no1 (stereo unspecified)	-3%	-27.7%
Cc1cc(C)c(CNC(=O)N2CCN(c3ncccn3)CC2)c(=O)[nH]1	-0.7%	-6.87%
CCn1nccc1CNC(=O)C(C)n1cc2c(n1)c(C)nn2C (stereo unspecified)	-5.02%	-29.4%
CN1CCc2onc(CNc3ncccn3)c2C1	6.7%	-1.52%
O=C(CN1C=Nc2ccccc2S1(=O)=O)NCCc1cccs1	0.225%	-2.28%
CN(Cc1ccc(F)cc1)C(=O)CN1CCCC(Cn2cncn2)C1 (stereo unspecified)	-5.51%	5.36%
Cc1nc(N)sc1C(=O)N1CCCC(c2nccn2CCCN(C)C)C1 (stereo unspecified)	-0.893%	12.2%
CCO[C@H]1CO[C@@]2(CCCN(S(=O)(=O)c3ccccc3)C2)C1	4.62%	-21.7%
